Several values for one entry are separate records, joined by “and”; a condition that tells them apart may be missing. Identical values can stand only once. Inconclusive results are not listed. Activity calls are given as the source filed them. Calls follow the shape of the dose curve; as a rule, active = well fitted curve in the direction sought with a large enough effect; inconclusive = small, poorly fitted or top-dose-only effect, or another doubt; inactive = no such curve, though single readings can be large; an effect the other way counts as inactive or inconclusive.
Legend:
[1] = qHTS of pediatric cancer cell lines to identify multiple opportunities for drug repurposing: Confirmatory screen for SJ-GBM2 cells (AID 1347116); conditions: SJ-GBM2 glioblastoma cells, viability; series mostly up to 45.9 µM; also: nearly all actives have a fitted effect of over 60% in size
Summary of the method: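 Viability measured as metabolically active cells via CellTiter-Glo luminescence following 48 hours of compound exposure, 11-point dilutions in confirmatory testing. 500-1,000 cells/well plated 5 hours before dosing; controls were DMSO and 2.3 µM bortezomib.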

[2] = qHTS of pediatric cancer cell lines to identify multiple opportunities for drug repurposing: Confirmatory screen for BT-37 cells (AID 1347117); conditions: BT-37 pediatric cancer cells, viability; series mostly up to 45.9 µM; also: nearly all actives have a fitted effect of over 55% in size
Summary of the method: (§1)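 Cells (500-1,000/well) in growth media were settled 5 h at 37 degrees C, then given compounds for 48 h. Viability was read as CellTiter-Glo luminescence. Primary runs used MIPE at 11 points (0.78 nM-46 µM) and NPC at 8 points (0.59 nM-46 µM); follow-ups used 11 points.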

[3] = qHTS of pediatric cancer cell lines to identify multiple opportunities for drug repurposing: Confirmatory screen for TC32 cells (AID 1347118); conditions: TC32 Ewing sarcoma cells viability qHTS; series mostly up to 45.9 µM;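 also: cells exposed to compound for 48 h before the read; nearly all actives have a fitted effect of over 65% in size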
Summary of the method: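 Luminescent CellTiter-Glo read-out of metabolically active TC32 cells after 48 h compound exposure. Primary: MIPE 11-point, 0.78 nM–46 µM; NPC 8-point, 0.59 nM–46 µM. Confirmatory: 11-point dilutions.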

[4] = qHTS of pediatric cancer cell lines to identify multiple opportunities for drug repurposing: Confirmatory screen for U-2 OS cells (AID 1347122); conditions: U-2 OS osteosarcoma cell viability; series mostly up to 45.9 µM; also: nearly all actives have a fitted effect of over 65% in size
Summary of the method: as §1

[5] = qHTS of pediatric cancer cell lines to identify multiple opportunities for drug repurposing: Confirmatory screen for RD cells (AID 1347124); conditions: RD rhabdomyosarcoma cell viability; series mostly up to 45.9 µM;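 also: cells exposed to compound for 48 h before viability readout; nearly all actives have a fitted effect of over 65% in size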
Summary of the method: as §1

[6] = qHTS of pediatric cancer cell lines to identify multiple opportunities for drug repurposing: Confirmatory screen for Rh30 cells (AID 1347126); conditions: Rh30 rhabdomyosarcoma cell viability; series mostly up to 45.9 µM; also: nearly all actives have a fitted effect of over 55% in size
Summary of the method: as §1

[7] = qHTS of pediatric cancer cell lines to identify multiple opportunities for drug repurposing: Confirmatory screen for MG 63 (6-TG R) cells (AID 1347119); conditions: MG-63 (6-TG resistant) osteosarcoma viability; series mostly up to 45.9 µM; also: nearly all actives have a fitted effect of over 55% in size
Summary of the method: as §1

[8] = qHTS of pediatric cancer cell lines to identify multiple opportunities for drug repurposing: Confirmatory screen for Rh41 cells (AID 1347123); conditions: Rh41 rhabdomyosarcoma cells, viability/cytotoxicity qHTS; series mostly up to 45.9 µM; also: nearly all actives have a fitted effect of over 60% in size
Summary of the method: as §1

[9] = qHTS of pediatric cancer cell lines to identify multiple opportunities for drug repurposing: Confirmatory screen for Rh18 cells (AID 1347125); conditions: Rh18 rhabdomyosarcoma cells, viability; series mostly up to 45.9 µM; also: nearly all actives have a fitted effect of over 55% in size
Summary of the method: as §1

[10] = qHTS of pediatric cancer cell lines to identify multiple opportunities for drug repurposing: Confirmatory screen for Saos-2 cells (AID 1347127); conditions: Saos-2 osteosarcoma cell viability; series mostly up to 45.9 µM; also: nearly all actives have a fitted effect of over 60% in size
Summary of the method: as §1

Measured: Potency
Potency is read from the fitted curve at half-maximal effect.

C[C@@H]1C[C@@H]([C@H](O)CC2CC(=O)NC(=O)C2)C(=O)[C@@H](C)C1
active: [1] 2330 nM | [2] 1.04 µM and 1.17 µM | [3] 465 nM and 522 nM | [4] 3290 nM | [5] 2610 nM | [6] 737 nM

Cc1ccc([N+](=O)[O-])[c]2c1[O][Hg]2
active: [1] 4140 nM | [2] 1.47 µM | [3] 0.261 µM | [7] 5220 nM | [4] 9270 nM | [8] 233 nM | [5] 827 nM | [9] 5220 nM | [10] 1040 nM

CN(C)C(=S)SSC(=S)N(C)C
active: [1] 8270 nM | [2] 1.04 µM | [3] 1.04 µM | [4] 3690 nM | [8] 233 nM | [5] 16500 nM | [9] 585 nM | [10] 10400 nM

COC(=O)C1=CCCN(C)C1
active: [3] 10.4 µM
not listed: [10]
inactive: all other assays above

CC1Sc2c(C(=O)O)c(=O)c3cc(F)c(N4CCNCC4)cc3n21 (centres undefined)
active: [3] 18.5 µM
inactive: [2] | [4] | [8] | [9]

ClC1=C(Cl)C2(Cl)C(CBr)CC1(Cl)C2(Cl)Cl (centres undefined)
not listed: [3] | [4]
inactive: all other assays above

COc1ccc2c(C(=O)c3ccc(Cl)cc3)c(C)n(CC(=O)O)c2c1
active: [3] 16.5 µM
not listed: [6]
inactive: all other assays above

Source: PubChem BioAssay (NCATS)
